Columns and labels:
Test in all cases: PBM binding z-score (relative to random genomic background probes); higher = stronger binding; sequences stand for … in GC…GCGATTGACAGCGTAGAATGAAGG
[1] = system: PPARg:RXRa DBDmut IVT, anti-RXR (DBD mutation: RXRa K156A/R161A, NR concentration 270 nM, RXRa partner concentration 90 nM)
Summary of the method: (§1)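 Binding z-scores were set against random background probes. The data came from custom Agilent 4×180K protein-binding microarrays carrying double-stranded probes with 34-nt variable regions, incubated 1 h with ligand-free nuclear receptor dimers. Partner-specific antibodies detected binding, and scanned fluorescence was regression-normalized.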

[2] = system: PPARg:RXRa IVT, anti-PPARg (NR concentration 270 nM, RXRa partner concentration 90 nM)
Summary of the method: as §1

[3] = system: PPARg DBDmut:RXRa IVT, anti-PPARg (DBD mutation: PPARg1 K132A/R137A, NR concentration 270 nM, RXRa partner concentration 90 nM)
Summary of the method: as §1

[4] = system: PPARg DBDmut IVT, anti-PPARg (DBD mutation: PPARg1 K132A/R137A, NR concentration 270 nM)
Summary of the method: as §1

[5] = system: PPARg homodimer (NR concentration 180 nM)
Summary of the method: as §1

[6] = system: PXR:RXRa (NR concentration 270 nM, RXRa partner concentration 90 nM)
Summary of the method: as §1

[7] = system: PXR homodimer (NR concentration 270 nM)
Summary of the method: as §1

[8] = system: RARa:RXR (NR concentration 270 nM, RXRa partner concentration 90 nM)
Summary of the method: as §1

[9] = system: RARa homodimer (NR concentration 270 nM)
Summary of the method: as §1

[10] = system: RARb homodimer (NR concentration 270 nM)
Summary of the method: as §1

[11] = system: RARg:RXRa (NR concentration 270 nM, RXRa partner concentration 90 nM)
Summary of the method: as §1

[12] = system: RARg homodimer (NR concentration 270 nM)
Summary of the method: as §1

[13] = system: RXRa DBDmut IVT, anti-RXR (DBD mutation: RXRa K156A/R161A, NR concentration 90 nM)
Summary of the method: as §1

[14] = system: RXRa homodimer (NR concentration 180 nM)
Summary of the method: as §1

[15] = system: THRa:RXRa (NR concentration 90 nM, RXRa partner concentration 90 nM)
Summary of the method: as §1

[16] = system: THRa homodimer (NR concentration 90 nM)
Summary of the method: as §1

[17] = system: VDR homodimer (NR concentration 270 nM)
Summary of the method: as §1

Sequence	PBM binding z-score [1]	PBM binding z-score [2]	PBM binding z-score [3]	PBM binding z-score [4]	PBM binding z-score [5]	PBM binding z-score [6]	PBM binding z-score [7]	PBM binding z-score [8]	PBM binding z-score [9]	PBM binding z-score [10]	PBM binding z-score [11]	PBM binding z-score [12]	PBM binding z-score [13]	PBM binding z-score [14]	PBM binding z-score [15]	PBM binding z-score [16]	PBM binding z-score [17]
CCTCGGAGGACACCAGGAGGTCAGAGCTGCCAGA	-0.249	0.459	-1.54	-1.67	1.78	2.17	-0.014	2.56	0.922	3.49	3.94	3.53	-0.302	2.11	2.93	1.37	1.13
GCTGCTAGGTCAGGTTGGTCGGCTAACGGGTACG	2.56	1.97	-0.279	-0.788	0.576	-0.127	-0.593	0.317	-0.865	2.31	2.38	3.52	-0.206	0.882	1.5	0.491	0.0919
AGTCCAAGTTCACTAGGTAACGTAAGATTCAGCT	2.21	3.58	1.01	0.63	0.72	2.45	2.13	1.17	0.555	1.95	2.53	2.98	4.3	1.74	1.54	0.381	4.4
AATACAGGGACATCGTAGGCCAGAGTACGCACAG	-0.376	0.372	0.226	0.0255	-0.207	-0.16	0.0295	-0.225	0.123	0.605	0.131	0.818	0.223	-0.000453	1	0.426	0.53
CCTACTGGGCCACGAAAGGTAATTGATTCAGTGA	5.29	5.07	0.766	-0.144	0.00713	-0.257	-0.335	-0.102	0.0551	0.322	0.0783	0.352	-0.464	-0.00441	1.11	-0.00813	-0.234
AGTCAAATTTCATCTAGGTAACGTAAGATATGCT	0.205	2.04	1.11	1.49	0.098	-0.111	-0.176	0.369	0.837	-0.24	-0.128	0.382	0.077	0.184	0.722	0.526	0.0484
GCTGCAAGGTCAACTGATGGTCAGCTAAAGCTCG	3.15	3.5	0.338	-0.136	2.93	4.58	0.331	5.36	0.743	4.71	7.17	7.04	3.75	5.7	4.18	2.31	2.53
CGAACTAGGTCAGAACAGTACAGTGAAGGATGAT	7.19	7.31	2.36	3.58	1.14	0.921	0.234	0.873	0.291	1.96	2.46	3.33	0.94	1.27	1.83	0.222	0.229
TAGCCTAGGTCAGATCGGGCGAGTATACGCTATA	0.488	1.31	-0.335	-0.507	0.138	0.314	-0.678	0.971	-1.26	2.27	2.7	3.68	-0.51	1.44	3.15	-0.0987	-0.405
GCTGCTAGGTCAGGTTGGTCAACTAACGGGTACG	3.05	2.52	-0.717	-0.77	0.891	0.217	-0.382	0.842	-0.0438	2.85	2.92	3.89	0.438	1.17	1.91	0.472	0.97
TTACCAAGGTGAAAGGTCGTTGAGGCACGCCTTG	2.94	5.16	0.87	2.27	2.82	3.98	0.614	6.03	0.265	2.61	4.52	2.03	0.589	6.39	3.49	0.818	1.32
TAGCCTAGGTCAGATCGGGGCAGTATACGCTATA	1.23	1.66	0.079	-0.613	-0.167	1.89	-0.84	0.828	-0.404	2.27	2.87	3.83	-0.173	1.6	4.07	0.0921	0.0728
CGTCGGAGGACAACAGGAGGTCAGAGCTGCCAGA	0.202	0.616	-1.5	-1.4	2.42	2.5	0.93	2.58	0.114	3.63	3.83	3.69	0.531	2.26	2.98	1.12	1.79
ATATGTAGCTTAAGGGTCATTCAGGTTGGTTCGC	0.343	2.21	1.55	0.663	2.61	4.83	1.67	4.2	0.894	3.64	3.62	2.82	1.95	4.27	3.27	1.02	4.07
